From PubChem BioAssay (EPA / NIEHS)
Active and inactive are the calls of the source. How the source made its calls: active means hit-call score of the fitted dose curve at least 0.9, where 1 is the maximum; inactive means score below 0.9.

What follows are compounds tested on Interleukin-8 (IL8), CXCL8 (gene 3576) (assay: BSK_SAg_IL8: BioMAP Diversity Plus: SAg Assay for Interleukin-8 (IL8) Biomarker Activity (AID 2283094)). Settings: primary human HUVEC with PBMC; actives raise or lower the signal.
Protocol: BSK_SAg is a cell-based, multiplexed-readout assay that uses umbilical vein endothelium and peripheral blood mononuclear cells, a human vascular primary cell co-culture, with measurements taken at 24 hours after chemical dosing in a 96-well plate.BSK_SAg_IL8 is an assay component measured in the BSK_SAg assay. It measures IL-8 antibody related to regulation of gene expression using ELISA technology.Data from the assay component BSK_SAg_IL8 was analyzed into 1 assay endpoint. This assay endpoint, BSK_SAg_IL8, was analyzed with bidirectional fitting relative to DMSO as the negative control and baseline of activity. Using a type of binding reporter, gain or loss-of-signal activity can be used to understand changes in the signaling as they relate to the gene CXCL8. Furthermore, this assay endpoint can be referred to as a primary readout, because this assay has produced multiple assay endpoints where this one serves a signaling function. To generalize the intended target to other relatable targets, this assay endpoint is annotated to the cytokine intended target family, where the subfamily is interleukins.
The levels of cell surface (or secreted, indicated by the prefix "s") biomarker endpoints were measured by ELISA. Overt cytotoxicity to cells in confluent adherent cultures (all systems other than the BT system) was assessed by measuring total protein levels using sulforhodamine B (SRB) staining in parallel cultures at the time of biomarker measurements, indicated as SRB endpoints. For proliferation assays for adherent cell types, individual cell types are cultured at sub-confluence and relative cell numbers quantified by SRB staining at time points optimized for each system (48 h: 3C and CASM3C systems; 72 h: BT and HDF3CGF systems; 96 h: SAg system). SRB was performed by staining cells with 0.1% SRB after fixation with 10% TCA and reading wells at 560 nm.Viability and proliferation of PBMC (T cells) was quantified by Alamar Blue reduction for the SAg and BT systems. For PBMC viability (referred to as PBMC Cytotoxicity within the assay endpoint names), cells were plated (75,000/well in a 96-well plate) and then chemical samples added for 1 h before addition of activators, SEB and TSST-1 (20 ng/mL final concentration each). Cells were incubated for 90 h. Then, Alamar Blue (20 uL/well) (Invitrogen, Cat DAL1100) was added for 6 h, and the plates were read with a fluorescence microplate reader at 546/580 nm (excitation/emission). For PBMC proliferation, cells were plated and activated as above but incubated for only 16 h prior to addition of Alamar Blue. Plates were read after 6 h.

Structure (SMILES)	AC50	outcome
CCCCCCCCOC(=O)c1cc(O)c(O)c(O)c1	11.5 µM (active)	–
COc1ccc2cc(S(=O)(=O)N[C@H](CC(=O)N[C@H](Cc3ccc(CN4[C@H](C)CCC[C@@H]4C)cc3)C(=O)N(C)C(C)C)c3ccc4c(c3)OCO4)ccc2c1	14.8 µM (active)	–
Cc1ncc(CO)c(CO)c1O	–	inactive
CC1(C)NC(=O)N(c2ccc([N+](=O)[O-])c(C(F)(F)F)c2)C1=O	–	inactive
CN1C(=O)CC[C@H]1c1cccnc1	–	inactive
CC(=O)N1CCN(c2ccc(OC[C@H]3CO[C@](Cn4ccnc4)(c4ccc(Cl)cc4Cl)O3)cc2)CC1	26.5 µM (active)	–
O=C1c2ccccc2C(=O)N1CCc1noc(-c2ccc(CN3CCCCCC3)s2)n1	–	inactive
O=C(O)c1ccccc1-n1cc(C(=O)O)c(=O)c2cc(Nc3c(F)cc(F)cc3Cl)c(Cl)cc21	–	inactive
Oc1ccc2ccccc2c1	–	inactive
Cc1cccc2ccccc12	–	inactive
CC(C)(C)c1csc(-c2cc3cc(OCc4ccccc4CC(=O)O)ccc3o2)n1	15.5 µM (active)	–
OC12N=C(c3ccccc3)SC1Cc1cc(Cl)ccc12 (stereo not given)	–	inactive
O=CCCCC=O	–	inactive
CCCCCCCCOc1ccc(C(=O)c2ccccc2)c(O)c1	–	inactive
c1ccc2n[nH]nc2c1	–	inactive
NC(=O)c1nc(-c2cccc(-c3cc(F)ccc3OCC(F)(F)C(F)(F)F)c2)n[nH]1	18.2 µM (active)	–
CN(C)C(=O)C1(N2CCCCC2)CCN(CC[C@@]2(c3ccc(Cl)c(Cl)c3)CN(C(=O)c3ccccc3)CCO2)CC1	12 µM (active)	–
O=C(O)Cn1c(=O)n(Cc2ccc(Br)cc2F)c(=O)c2ccc(Cl)cc21	–	inactive
Clc1ccccc1C(c1ccccc1)(c1ccccc1)n1ccnc1	11.6 µM (active)	–
CCCCCCCCN(C)CCCCCCCC	–	inactive

Structure (SMILES)	AC50	outcome
CCCCOC(=O)CC(CC(=O)OCCCC)(OC(C)=O)C(=O)OCCCC	–	inactive
O=C(OCCCCCCOC(=O)c1ccccc1)c1ccccc1	–	inactive
CCOC(=O)O[C@H](C)OC(=O)c1ccc2c(c1)cc(C(=O)NC1CCN(C(C)C)CC1)n2Cc1cc(-c2ccc(Cl)s2)on1	6.18 µM (active)	–
O=C(O)Cc1cc(I)c(Oc2ccc(O)c(I)c2)c(I)c1	–	inactive
Cc1c2ccccc2c(C)c2c1ccc1ccccc12	26.4 µM (active)	–
Cc1occc1C(=O)Nc1ccc(C(=O)N2CCC(F)(F)/C(=C\C(=O)N3CCC(N4CCCCC4)CC3)c3ccccc32)cc1	–	inactive
CCCCOC(=O)c1ccc(O)cc1	–	inactive
Clc1cc(Cl)c2c(c1)N=C1CCCCCN1C2	–	inactive
O=c1c(-c2ccc(O)cc2)coc2cc(O)cc(O)c12	20 µM (active)	–
CC(C)(O)c1ccc(CNC(=O)c2cccnc2Oc2ccc3nonc3c2)cc1	–	inactive
CC(O)CC(C)(C)O (stereo not given)	–	inactive
C[C@]12CC[C@@H]3c4ccc(O)cc4CC[C@H]3[C@@H]1CC[C@H]2O	–	inactive
CN(C[C@@H](CC[N+]12CCC(C3CCCCC3)(CC1)CC2)c1ccc(Cl)c(Cl)c1)C(=O)c1cc(C(F)(F)F)cc(C(F)(F)F)c1	13.9 µM (active)	–
COCC(C)OCC(C)OCC(C)O (stereo not given)	–	inactive
CCO[Si](CCCNC(N)=O)(OCC)OCC	–	inactive
O=c1[nH]sc2ccccc12	23.2 µM (active)	–
Cc1cc(F)ccc1-c1cc(N2CC[C@@H](O)[C@H]2CO)ncc1N(C)C(=O)C(C)(C)c1cc(C(F)(F)F)cc(C(F)(F)F)c1	7.96 µM (active)	–
CCCC(=O)OCCC(C)C	–	inactive
NCc1cccc(C2CCN(C(=O)c3ccc(C#Cc4ccccc4F)o3)CC2)c1	15.8 µM (active)	–
C[C@]12CC[C@@H]3c4ccc(O)cc4CC[C@H]3[C@@H]1CCC2=O	–	inactive
